Laboratory results published in the antibiotic and cytotoxicity screens of Wong et al. (2023).
Among all 39,000 compounds or so, about 3,300 (8.5%) were called active. The sample as a whole holds a higher share of actives than the screen did.

test system: HepG2; experiment: cytotoxicity call (relative viability < 0.9); conditions: 10 µM

Compound	cytotoxicity call
Cn1cnc(S(=O)(=O)N2C[C@H](O)COC[C@H]3O[C@H](CC(=O)NCc4ccc(F)cc4)CC[C@@H]32)c1	inactive
C[C@](N)(Cc1ccc(O)c(O)c1)C(=O)O	active
Cc1cc(Cl)cc2sc(N(Cc3ccccn3)C(=O)c3ccc(S(=O)(=O)N4CCCC4)cc3)nc12	inactive
CC(=O)c1ccc(O)c(C(N)=O)c1	inactive
C[C@H]1CN([C@@H](C)CO)C(=O)c2cc(NS(=O)(=O)c3ccc(F)cc3)ccc2O[C@H]1CN(C)C(=O)Nc1cccc2ccccc12	inactive
C[C@H](CO)N1C[C@H](C)[C@H](CN(C)Cc2ccc(C(F)(F)F)cc2)Oc2ccc(NC(=O)Nc3cccc4ccccc34)cc2CC1=O	inactive
Cl.Cl.N=C(N)N	inactive
O=C(C[C@@H]1CC[C@@H]2[C@H](COC[C@H](O)CN2S(=O)(=O)c2ccc(F)cc2)O1)NCCN1CCCCC1	inactive
CCOC(=O)c1cc(C(=O)OCC)n(C)n1	inactive
CC(C)NC(=O)Nc1cccc2c1O[C@@H](CN(C)S(=O)(=O)c1ccc(F)cc1)[C@@H](C)CN([C@@H](C)CO)C2=O	inactive
CCCCC(O)c1ccccc1 (centres undefined)	inactive
Brc1cccc2ocnc12	inactive
C[C@H](CO)N1C[C@H](C)[C@@H](CN(C)Cc2ccc(F)cc2)Oc2cc(C#CC(C)(C)O)ccc2S1(=O)=O	inactive
C[C@@H]1CN([C@H](C)CO)C(=O)Cc2cc(NS(=O)(=O)c3cccs3)ccc2O[C@H]1CN(C)C(=O)Nc1cccc2ccccc12	inactive
COc1ccc2c3c([nH]c2c1)[C@@H](CO)N(C[C@]13CCN(CC1)Cc1ccccc1)S(=O)(=O)c1cn(cn1)C	inactive
Cc1noc(C)c1NC(=O)N[C@H]1C=C[C@H](CC(=O)N2CCN(C)CC2)O[C@@H]1CO	inactive
Clc1nccc2ccccc12	inactive
C[C@H]1CN([C@@H](C)CO)C(=O)Cc2cc(NC(=O)CCCN(C)C)ccc2O[C@@H]1CN(C)Cc1ccc(Oc2ccccc2)cc1	active
COc1ccc(CN(C)C[C@@H]2OCCCC[C@H](C)Oc3ccc(NC(=O)Nc4ccccc4)cc3C(=O)N([C@@H](C)CO)C[C@@H]2C)cc1	inactive
C[C@@H]1CN([C@H](C)CO)C(=O)Cc2cc(NC(=O)CCC(F)(F)F)ccc2O[C@@H]1CN(C)S(=O)(=O)c1ccccc1	inactive

Compound	cytotoxicity call
O=C(C[C@H]1C[C@@H]2c3cc(NS(=O)(=O)c4ccc(F)cc4)ccc3O[C@@H]2[C@H](CO)O1)N1CCOCC1	inactive
C[C@@H]1CCCCO[C@@H](CN(C)Cc2ccc(C(F)(F)F)cc2)[C@@H](C)CN([C@H](C)CO)C(=O)c2cc(NC(=O)Nc3ccc4c(c3)OCO4)ccc2O1	inactive
O=C1NC(=O)[C@H]2[C@@H]1[C@H](c1ccccc1)N1[C@@H]3C(=O)NC(=O)[C@@H]3[C@H](c3ccccc3)N21	inactive
C[C@H](CO)N1C[C@H](C)[C@H](CN(C)Cc2ccc(Oc3ccccc3)cc2)Oc2ccc(NS(=O)(=O)c3ccc(Cl)cc3)cc2C1=O	inactive
CC12CC3CC(C)(C1)CC(N)(C3)C2.Cl	active
C[C@@H]1CN([C@H](C)CO)C(=O)c2cc(NC(=O)Nc3ccc4c(c3)OCO4)ccc2O[C@@H]1CN(C)Cc1ccc(Cl)c(Cl)c1	inactive
CO[C@@H]1CN(C)C(=O)c2ccc(NS(=O)(=O)c3ccccc3)cc2OC[C@H](C)N(C(=O)NC(C)C)C[C@@H]1C	inactive
COc1ccc(NC(=O)Nc2ccc3c(c2)C(=O)N([C@H](C)CO)C[C@@H](C)[C@H](CN(C)C(=O)NC2CCCCC2)OCCCC[C@H](C)O3)cc1	inactive
C[C@H]1CN([C@@H](C)CO)C(=O)Cc2cc(NC(=O)Nc3ccc(C(F)(F)F)cc3)ccc2O[C@@H]1CN(C)Cc1ccc(Cl)c(Cl)c1	inactive
CC(C)NC(=O)N(C)C[C@H]1Oc2c(NS(=O)(=O)c3ccc(F)cc3)cccc2C(=O)N([C@H](C)CO)C[C@H]1C	inactive
CC(C)NC(=O)Nc1ccc2c(c1)C(=O)N([C@@H](C)CO)C[C@H](C)[C@@H](CN(C)C(=O)C1CCCCC1)OCCCC[C@H](C)O2	inactive
Cc1ccc(S(=O)(=O)N(C)C[C@@H]2Oc3cc(C#Cc4ccncc4)ccc3S(=O)(=O)N([C@H](C)CO)C[C@H]2C)cc1	active
CCC(=O)N(C)C[C@H]1Oc2ncc(C#C[C@H](C)O)cc2C(=O)N([C@H](C)CO)C[C@@H]1C	inactive
COc1ccc2c3c(n(c2c1)C)[C@@H](CO)N(CC1CCCC1)C[C@]13CCN(CC1)C(=O)Nc1ccccc1	active
Cc1ccc(S(=O)(=O)N[C@H]2CC[C@@H](CC(=O)NCc3ccc(Cl)c(Cl)c3)O[C@H]2CO)cc1	inactive
CCS(=O)(=O)N1CCc2ccc(N)cc2C1	inactive
Cc1ccccc1N1CCN(S(=O)(=O)C[C@]23CC[C@H](C[C@@H]2NC(=O)[C@@H](N)CCS(C)(=O)=O)C3(C)C)CC1	inactive
C[C@@H]1CN([C@@H](C)CO)C(=O)c2cc(NS(=O)(=O)c3ccc(F)cc3)ccc2O[C@H]1CN(C)Cc1ccc(Cl)c(Cl)c1	inactive
COc1ccc(NC(=O)O[C@H]2[C@H](OC(=O)Nc3ccccc3-c3ccccc3)[C@@H](OC(=O)Nc3ccccc3-c3ccccc3)[C@@H](OC)O[C@@H]2COC(=O)NCCCCCC(=O)NO)cc1	inactive
COc1ccc(CN(C)C[C@H]2Oc3ccc(NS(C)(=O)=O)cc3CC(=O)N([C@H](C)CO)C[C@@H]2C)cc1	inactive

Compound	cytotoxicity call
O=c1cc(-c2cccc(O)c2)oc2ccc(O)cc12	inactive
C[C@@H]1CN([C@@H](C)CO)C(=O)c2cc(NC(=O)Nc3ccccc3)ccc2O[C@H]1CN(C)Cc1ccc(-c2ccccc2)cc1	active
CCC(=O)Nc1ccc2c(c1)OC[C@@H](C)N(S(=O)(=O)c1cn(C)cn1)C[C@@H](C)[C@H](OC)CN(C)C2=O	inactive
C[C@H](CO)N1C[C@H](C)[C@@H](CN(C)Cc2ccc(C(=O)Nc3ccccc3N)cc2)Oc2c(NC(=O)Nc3ccccc3)cccc2C1=O	inactive
CN1CCN(C(=O)C[C@H]2CC[C@H]3[C@@H](COC[C@@H](O)CN3C(=O)C3CCCC3)O2)CC1	inactive
Cc1ccc2c(c1)/C(=C/c1ccncc1)c1cc3ccccc3nc1-2	active
C[C@@H]1CN([C@@H](C)CO)C(=O)Cc2cc(NC(=O)Nc3cccc4ccccc34)ccc2O[C@@H]1CN(C)S(=O)(=O)c1ccc(Cl)cc1	active
Cc1ccc(S(=O)(=O)N(C)C[C@H]2Oc3ccc(NS(=O)(=O)c4cccs4)cc3C(=O)N([C@@H](C)CO)C[C@@H]2C)cc1	inactive
C[C@@H]1CN([C@@H](C)CO)C(=O)c2cc(NS(C)(=O)=O)ccc2O[C@H]1CN(C)C(=O)Nc1ccc(C(F)(F)F)cc1	inactive
Cc1ccc(S(=O)(=O)Nc2ccc3c(c2)C(=O)N([C@@H](C)CO)C[C@@H](C)[C@@H](CN(C)CC2CC2)O3)cc1	inactive
C[C@@H]1CN([C@H](C)CO)C(=O)Cc2cc(NC(=O)Nc3ccc(C(F)(F)F)cc3)ccc2O[C@@H]1CN(C)Cc1ccc2c(c1)OCO2	active
C[C@@H]1CCCCO[C@@H](CN(C)Cc2ccc(C(=O)Nc3ccccc3N)cc2)[C@@H](C)CN([C@H](C)CO)C(=O)c2cc(NC(=O)CCC(F)(F)F)ccc2O1	inactive
C=CCN1C(=O)[C@@]2(O[C@@H](CCn3cc(CCO)nn3)[C@H]([Si](C)(C)c3ccc(OC)cc3)[C@H]2C)c2cc(N3CCC3=O)ccc21	inactive
O=C(C[C@H]1C=C[C@@H](NC(=O)CN2CCOCC2)[C@H](CO)O1)NCCc1ccccc1	inactive
C[C@@H]1CCCCO[C@H](CN(C)Cc2ccc(C(=O)O)cc2)[C@@H](C)CN([C@@H](C)CO)C(=O)c2cc(NC(=O)Nc3ccccc3)ccc2O1	inactive
C[C@@H]1CCCCO[C@@H](CN(C)C)[C@@H](C)CN([C@H](C)CO)C(=O)c2cc(NS(=O)(=O)c3cn(C)cn3)ccc2O1	inactive
O=C(/C=N/O)NCc1ccccn1	active
CCCN(C)C[C@@H]1OCCCC[C@@H](C)Oc2ccc(NS(=O)(=O)c3cn(C)cn3)cc2C(=O)N([C@H](C)CO)C[C@@H]1C	inactive
COc1ccccc1-c1ccc2n(c1=O)C[C@H]1[C@H](CO)[C@@H](C(=O)NCC3CC3)N(S(C)(=O)=O)[C@@H]21	inactive
